Experimental data as given in the supplement of paper PMC6555819.

Assays:
Assay in all cases: PBM binding z-score (relative to random genomic background probes); higher = stronger binding; sequences stand for … in GC…GCGATTGACAGCGTAGAATGAAGG
[1] = system: FXR:RXRa (NR concentration 270 nM, RXRa partner concentration 90 nM)
In short: (§1)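 Each nuclear receptor dimer, without ligand, was incubated for 1 h on custom Agilent 4×180K protein-binding microarrays. Binding was detected with antibodies against each partner (one per run), and scanned fluorescence was regression-normalized. The binding z-scores are referenced to random human genomic background probes.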

[2] = system: LXRa:RXRa (NR concentration 270 nM, RXRa partner concentration 90 nM)
In short: as §1

[3] = system: LXRa homodimer (NR concentration 270 nM)
In short: as §1

[4] = system: LXRb:RXRa (NR concentration 270 nM, RXRa partner concentration 90 nM)
In short: as §1

[5] = system: LXRb homodimer (NR concentration 270 nM)
In short: as §1

[6] = system: PPARa:RXRa (NR concentration 270 nM, RXRa partner concentration 90 nM)
In short: as §1

[7] = system: PPARg:RXRa (NR concentration 180 nM, RXRa partner concentration 90 nM)
In short: as §1

[8] = system: PPARg:RXRa 270nM:90nM, anti-RXR (NR concentration 270 nM, RXRa partner concentration 90 nM)
In short: as §1

[9] = system: PPARg:RXRa 30nM:10nM, anti-RXR (NR concentration 30 nM, RXRa partner concentration 10 nM)
In short: as §1

[10] = system: PPARg:RXRa 90nM:30nM, anti-RXR (NR concentration 90 nM, RXRa partner concentration 30 nM)
In short: as §1

[11] = system: PPARg:RXRa DBDmut IVT, anti-RXR (DBD mutation: RXRa K156A/R161A, NR concentration 270 nM, RXRa partner concentration 90 nM)
In short: as §1

[12] = system: PPARg:RXRa IVT, anti-PPARg (NR concentration 270 nM, RXRa partner concentration 90 nM)
In short: as §1

[13] = system: PPARg DBDmut:RXRa IVT, anti-PPARg (DBD mutation: PPARg1 K132A/R137A, NR concentration 270 nM, RXRa partner concentration 90 nM)
In short: as §1

[14] = system: PPARg DBDmut IVT, anti-PPARg (DBD mutation: PPARg1 K132A/R137A, NR concentration 270 nM)
In short: as §1

[15] = system: PPARg homodimer (NR concentration 180 nM)
In short: as §1

[16] = system: PXR:RXRa (NR concentration 270 nM, RXRa partner concentration 90 nM)
In short: as §1

[17] = system: PXR homodimer (NR concentration 270 nM)
In short: as §1

[18] = system: RARa:RXR (NR concentration 270 nM, RXRa partner concentration 90 nM)
In short: as §1

[19] = system: RARa homodimer (NR concentration 270 nM)
In short: as §1

[20] = system: RARb:RXRa (NR concentration 270 nM, RXRa partner concentration 90 nM)
In short: as §1

Sequence | PBM binding z-score [1] | PBM binding z-score [2] | PBM binding z-score [3] | PBM binding z-score [4] | PBM binding z-score [5] | PBM binding z-score [6] | PBM binding z-score [7] | PBM binding z-score [8] | PBM binding z-score [9] | PBM binding z-score [10] | PBM binding z-score [11] | PBM binding z-score [12] | PBM binding z-score [13] | PBM binding z-score [14] | PBM binding z-score [15] | PBM binding z-score [16] | PBM binding z-score [17] | PBM binding z-score [18] | PBM binding z-score [19] | PBM binding z-score [20]
CAAACTAGGTCCAGAGGTCAAAGTCCGCTTCCCG | 4.77 | 5.55 | 5.71 | 5.03 | 1.62 | 5.29 | 5.18 | 6.22 | 4.37 | 6.29 | 2.96 | 3.98 | 0.89 | 0.535 | 3.29 | 5.47 | 2.58 | 5.5 | 0.452 | 4.11
CGTCGAAGTTCAAGGTAACGTAACAGAAAGCAGC | 2.59 | 2.34 | -0.0774 | 1.38 | -0.503 | 2.51 | 1.18 | 1.48 | 0.235 | 0.847 | -0.377 | 0.326 | 0.134 | -0.191 | 0.722 | 2.28 | 0.897 | 1.5 | -0.214 | 3.38
CGAACTAGGTCAGAACAGGACAGTCAAGGATGAT | 1.77 | 1.06 | 0.173 | 0.627 | -0.362 | 3.31 | 5.24 | 4.41 | 1.74 | 3.31 | 7.24 | 7.46 | 1.4 | 0.732 | 0.7 | 1.08 | 0.108 | 1.05 | 0.263 | 3.08
TCTTGTACATCAGCAGGTTAAGAAAGCTGGCCAA | 0.22 | 0.475 | -0.073 | 0.542 | 0.127 | 0.883 | -0.203 | 1.47 | 2.81 | 2.33 | 1.51 | 0.722 | -0.0534 | 0.403 | -0.0357 | 0.478 | -0.155 | 0.59 | 0.183 | 0.473
TCTATTAGTTGAAGGGCAACCGACGAGTCCGTTT | 0.607 | 1.21 | 0.32 | 0.682 | 0.453 | 0.751 | 0.154 | 2.11 | 3.61 | 2.69 | 2.35 | 0.776 | 1.09 | 0.986 | 1.26 | 1 | 1.32 | 0.605 | 0.801 | 1.61
ACTATTAGTTGAGACGAGGCCAACCGATAGGTTG | 0.859 | 0.188 | 0.0694 | -0.0266 | 0.238 | 0.13 | 0.24 | -0.0513 | -0.341 | -0.176 | -0.553 | 0.338 | -0.0845 | 1.03 | 0.634 | 0.673 | 0.177 | 0.671 | 0.555 | 0.81
TCATATAGGAAATACAGGTGAAAGTCGGCATCTA | 1.36 | 1.32 | 0.335 | 1.27 | 0.00276 | 1.6 | 1.1 | 2.77 | 4.7 | 3.66 | 3.01 | 1.27 | 1.58 | 0.426 | 1.31 | 0.596 | 0.578 | 0.964 | 1.97 | 0.372
